High-throughput results deposited in PubChem BioAssay by National Center for Advancing Translational Sciences (NCATS).
HCV inh – HCV inhibition. Huh7.5.1 HCVcc-Cre infection, luciferase reporter, 44 h. Potency, µM (highest dose often 41.8 µM), for the others: at the top dose activity change, negative = inhibition, usual class: inhibitors. 340,000 compounds, 3.4% hits; note: potency is the fitted concentration of half-maximal effect
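Seed cells (1,000/well) for 4 h; treat with compound and infect with HCVcc-Cre, moi about 0.5. Incubate 44 h, then detect luciferase activity.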
HCMV antiviral – inhibitors of human cytomegalovirus; activity change, negative = inhibition, % at 57.5 µM; 410,000 compounds, 4.5% hits; HFF cells, HCMV-luciferase reporter, 72 h; hits give low values; in the data active = activity change below about -60%; inconclusive = no clear call, values can overlap the other calls; inactive = above about -39%
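Luciferase read-out from HCMV-luciferase-infected HFFs (MOI 1 PFU/cell) 72 h post infection at 37C; compounds added after 16 h cell attachment; activity normalized between buffer-only basal and Salinomycin (10uM) inhibitor controls.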
Pf growth 48h – inhibits P. falciparum growth in the first generation, 48 h; P. falciparum luciferase growth in erythrocytes, 48 h; Potency, µM (top dose mostly 28.7 µM), for inactives: at the top dose activity change, negative = inhibition, usual class: inhibitors; 310,000 compounds, 5.9% hits; note: potency is the fitted concentration of half-maximal effect
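Growth was read as firefly luciferase luminescence after a 48 h, 37 C, 5% CO2 exposure of compounds to reporter-bearing P. falciparum cultures (0.1% parasitemia, 2% hematocrit final) in Albumax-supplemented RPMI 1640.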
Pf growth 96h – P. falciparum growth inhibition at 96 hours; Potency, µM (doses to about 28.7 µM), without a hit: at the highest dose activity change, negative = inhibition, actives largely listed as inhibitors; AID 504834; P. falciparum luciferase reporter growth, 96 h; 320,000 compounds, 6.9% hits; note: potency is the fitted concentration of half-maximal effect
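Luminescence readout: decreased luciferase signal marks inhibited growth of reporter-expressing P. falciparum in infected red cells (2% hematocrit, 0.05% parasitemia final), exposed to compound two generations (96 h, 37 C, 5% CO2).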
An asterisk follows results filed as active; u = inconclusive; x = no result given; ! = repeats disagree; [ ] = another dose, or the depositor's remark. In the library only some 13% were active in any assay of this set; here they are far more common. Unless noted, calls come from the whole dose curve; as a rule, active = well fitted inhibition curve with a large enough effect; inconclusive = small, poorly fitted or top-dose-only effect, or another doubt; inactive = no such curve, though single readings can be large or run the other way. % is set by controls: 0 for no effect and ±100 for the full control effect.

SMILES	HCV inh	HCMV antiviral	Pf growth 48h	Pf growth 96h
Cc1ccc(-n2ncc(C(=O)NCC3CCN(C4CCCC4)C3)c2C2CCN(C(=O)OC(C)(C)C)CC2)cc1C (centres undefined)	10.8%	-28.6	13.1µM*	2.33µM*
CCOC(=O)c1ccccc1NC(=O)N(Cc1ccco1)C1CCN(C(C)=O)CC1	x	6.7	x	x
CCc1ccccc1NC(=O)Cn1c(=O)n(CC(=O)NCCc2ccccc2)c(=O)c2ccccc21	x	9.1	x	x
Cc1ccsc1/C=N\NC(=O)c1n[nH]c2c1CCC2	u	41.7	48.6%	10.4µM*
CCc1nn2c(=O)cc(COC(=O)c3ccc(NC(=O)c4cccs4)cc3)nc2s1	x	12.7	x	x
O=C(NCCCN1CCCC1)c1ccc2c(c1)N(Cc1ccccc1F)C(=O)c1ccccc1S2=O (centres undefined)	-25.7%	-33.2	u	0.6%
CC(=O)NC1(C)CCC2CC1C(C)=NC2(C)C (centres undefined)	x	0.8	x	x
COc1cc(-c2ccc3c(=O)c4ccccc4sc3c2)cc(OC)c1OC	23.6%	18.7	x	x
CCc1nc(SCc2ccccc2C#N)n[nH]1	16.8%	-28.5	-11.9%	9.28µM*
Cc1ccc(/C=C2/C(=O)c3ccc(C(=O)O)cc3C2=O)o1	29.5%	6.3	28.1%	8.28µM*
Cc1ccc(NC(=O)Cn2c(=O)n(CCC(=O)N3CCc4ccccc4C3)c(=O)c3ccccc32)cc1	x	10.7	x	x
COc1ccc(N2CCN(C(=O)CCCC3=NS(=O)(=O)c4ccccc4N3)CC2)cc1	6.5%	9.0	u	u
c1ccc2[nH]c3cc4ncnc4cc3nc2c1	-21.3%	-87.5*	62.3%	8.6%
CC(=O)c1cnc(N(C)C)s1	14.5%	-27.5	0.8%	13.1µM*
COc1ccc(-c2cc(C(=O)Nc3c(C)nn(Cc4ccc(F)cc4)c3C)no2)cc1OC	x	-6.6	x	x
CCC(C)c1ccc(C(C)NC(=S)NCc2ccc(F)cc2)cc1 (centres undefined)	7.08µM*	-66.9*	u	u
CCN1C(c2ccccc2)C(C)C(=O)C(C)C1c1ccccc1 (centres undefined)	4.2%	-28.9	11.7µM*	9.28µM*
COc1ccc(NC(=O)C2CCC(CNS(=O)(=O)c3csc(C(N)=O)c3)CC2)cc1 (centres undefined)	x	-11.7	x	x
CCCCOc1cccc(NC(=O)c2cccc(C(=O)Nc3cccc(OCCCC)c3)c2)c1	x	-30.3	x	x
COC(=O)[C@]12C[C@H](CC(=O)NCC34CC5CC(CC(C5)C3)C4)C(=O)N(Cc3ccc4c(c3)OCO4)C1=C[C@H](COCc1ccccc1)O[C@@H]2C	x	-62.7*	x	x
NC1=NC[C@H](c2ccccc2)N1CCCCC1CCCCC1	-7.6%	-11.8	u	u
CCC(NC(=S)NCc1ccc(F)cc1)c1ccc(C(C)C)cc1 (centres undefined)	u	-97.2*	10.4µM*	u
Cc1ccc(S(=O)(=O)c2cnc(-c3ccccc3)nc2N2CCN(C)CC2)cc1	u	-12.1	u	10.4µM*
CC1(C(=O)Nc2ccc3c(c2)OCCO3)CSCC(=O)N1C1CC1 (centres undefined)	x	-2.3	x	x
CC(C)Cn1c(N)c(C(=O)COC(=O)c2cc(-c3ccco3)nc3ccccc23)c(=O)n(C)c1=O	19.6%	4.2	9.28µM*	-5.7%[5.75 µM]
SMILES	HCV inh	HCMV antiviral	Pf growth 48h	Pf growth 96h
CC(Nc1cc(N2CCN(S(=O)(=O)N(C)C)CC2)ccc1[N+](=O)[O-])c1ccccc1 (centres undefined)	-19.0%	12.7	14.7µM*	182.3%
Cc1ccc(-c2cc(C(=O)N/N=C/c3c(C)nn(C)c3C)c3ccccc3n2)cc1C	35.5µM*	18.7	x	u
COC(=O)c1ccc(NN=Nc2ccc(C)cc2)cc1	-1.3%	91.4	-31.2%	2.5%
COc1cccc(CN(C)C(=O)CCN(c2ccccc2)S(=O)(=O)c2ccc(C)cc2)c1OC	11.2µM*	-32.3	u	u
O=C1C(=O)c2ccccc2C(O)=C1C1CCC(c2ccc(Cl)cc2)CC1 (centres undefined)	6.7%	12.7	0.0006µM*!	0.0005µM*
Cc1ccc(Cc2nc3ccccc3nc2SCC(=O)N2CCCCC2C)cc1 (centres undefined)	x	-20.7	x	x
Cc1nn2c(=O)cc(COC(=O)c3ccco3)nc2s1	x	-1.6	x	x
CC(C)CC(=O)N1c2nc(C(C)C)nn2C2(CCCCC2)[C@@H]2CCCC[C@@H]21	x	40.3	x	x
Cc1ccc(C2=NN(C(=O)c3ccccc3F)C(c3ccccc3F)C2)cc1 (centres undefined)	-46.1%	-10.2	4.15µM*	-42.5%
COc1ccc(NC(=O)CSc2cn(CCNC(=O)c3ccc(OC)cc3)c3ccccc23)cc1	x	-6.3	x	x
COc1ccc(CCNC(=O)c2cc(-c3ccc(C)cc3)nc3n[nH]c(-c4ccc(F)cc4)c23)cc1OC	x	-21.4	x	x
Cc1nc(Nc2nc(-c3ccccc3)cc(=O)[nH]2)nc2ccccc12	8.91µM*	52.4	x	x
O=C(Nc1cccc2ncccc12)c1ccc(OCc2ccccc2)cc1	15.8µM*	u	-31.5%[1.15 µM]	227.2%
Cc1ccc(-n2cccc2C(=O)NS(=O)(=O)c2ccc(C)cc2)cc1	-7.0%	67.8	11.3%	46.1%
Cc1cc(C)cc(NC(=O)Cn2c(-c3cncs3)nc3ccccc32)c1	x	-27.2	x	x
CCNC(=S)N/N=C/c1sc(N2CCCCC2)nc1-c1cccs1	-4.1%	u	0.262µM*	0.165µM*
CCOC(=O)c1cccc(Nc2nc(-c3cccnc3)nc3ccccc23)c1	u	-21.0	13.1µM*	8.28µM*
CCOC(=O)c1cc(-c2ccccc2)nn1CC1CC(c2ccc(Cl)cc2)=NO1 (centres undefined)	-24.0%	0.8	x	x
Cc1ccc2oc(C(=O)NCC3CCOCC3)c(C)c2c1	1.5%	71.7	29.3%	10.4µM*
COc1ccc(C(=O)OC(C)C(=O)NC2CCCCC2C)cc1S(=O)(=O)N1CCOCC1 (centres undefined)	8.7%	-98.0*	u	9.1%
O=C(NCCC1CCCCN1S(=O)(=O)c1ccccc1)C(=O)NCc1ccccc1 (centres undefined)	-2.8%	-12.6	-21.0%	16.5µM*
COc1ccc(NC(=O)CSc2ccccc2)cn1	-6.0%	-103.1*	40.2%	65.4%
Cc1oc2cc3oc(=O)c(CCC(=O)NCCN4CCOCC4)c(C)c3cc2c1C	2.4%	8.7	-39.5%	10.4µM*
CCc1nnc(NC(=O)c2ccc(S(=O)(=O)N(C)c3ccccc3)cc2)o1	7.08µM*	-74.5*	u	u
COc1ccc(-c2sc(NC(C)=O)nc2-c2ccccc2)cc1	u	11.9	20.8%	32.5%
SMILES	HCV inh	HCMV antiviral	Pf growth 48h	Pf growth 96h
COc1ccc(C2C(C(=O)N3CCCCC3)CC(=O)N2c2ccc(OC)cc2)cc1 (centres undefined)	5.0%	68.1	1.65µM*	9.28µM*
COc1ccc2ccccc2c1/C=N/NC(=O)c1cccc(C)c1	11.2µM*	7.0	x	x
CCCS(=O)(=O)c1c(S(=O)(=O)CCC)c2c(N)cccn2c1C(=O)c1ccc(F)cc1	u	-6.5	10.4µM*	47.5%
CNC(=S)N1N=C(c2ccc(OC)cc2)CC1c1ccc(N(C)C)cc1 (centres undefined)	11.2µM*	8.3	-27.8%	0.0%
CCCNC(=O)Cc1ncn[nH]1	18.0%	-6.5	39.4%	x
CC(=O)Nc1sc(N/N=C\c2ccccc2)nc1-c1cccs1	-2.4%	-4.2	u	u
